# Measurements reported in PubChem BioAssay AID1159580 (chemical genetic matrix, 2015).
# In all, about 5,500 compounds went through this assay and about 2,000 (36%) were called active. Another 18% or so got no clear call; they are omitted. Some of the results follow. A number with no mark means an inactive call. Cut-off read from the data, not from the text of the source: active = normalized growth mostly below about 0.91 (no sharp cut-off); inconclusive = no clear call, values can overlap the other calls; inactive = mostly above about 0.92.
# Experiment: chemical genetic growth profiling, strain panel (AID 1159580);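 note: tested at 20 µM; growth read once vehicle control cultures reached saturation at 30 °C; 1 = growth at the plate median or of vehicle wells; lower values mean less growth of the strain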
# Conditions: S. cerevisiae deletion strains, growth OD
# [1] = locus YDL101C, strain DUN1, hits give low values
# [2] = locus YHR030C, strain SLT2, hits give low values
smiles,measurement,setting,value
COC(=O)C1=C(Nc2ccc(Cl)cc2)CSC1,normalized growth,"locus YAL013W, strain DEP1, hits give low values",0.956
same,normalized growth,"locus YBR229C, strain ROT2, hits give low values",0.967
same,normalized growth,"locus YCL061C, strain MRC1, hits give low values",0.959
same,normalized growth,[1],0.941
same,normalized growth,"locus YDL134C, strain PPH21, hits give low values",0.773 (active)
same,normalized growth,"locus YDR150W, strain NUM1, hits give low values",0.929
same,normalized growth,"locus YEL061C, strain CIN8, hits give low values",0.771 (active)
same,normalized growth,"locus YGR078C, strain PAC10, hits give low values",0.949
same,normalized growth,[2],0.203 (active)
same,normalized growth,"locus YHR087W, strain rtc3, hits give low values",0.962
same,normalized growth,"locus YJL187C, strain SWE1, hits give low values",0.902 (active)
same,normalized growth,"locus YJR075W, strain HOC1, hits give low values",0.911
same,normalized growth,"locus YKL190W, strain CNB1, hits give low values",0.834 (active)
same,normalized growth,"locus YLR039C, strain RIC1, hits give low values",0.455 (active)
same,normalized growth,"locus YLR058C, strain SHM2 (second series), hits give low values",0.969
same,normalized growth,"locus YLR085C, strain ARP6, hits give low values",0.368 (active)
same,normalized growth,"locus YLR262C, strain YPT6, hits give low values",0.468 (active)
same,normalized growth,"locus YML094W, strain GIM5, hits give low values",0.833 (active)
same,normalized growth,"locus YMR219W, strain ESC1, hits give low values",0.972
same,normalized growth,"locus YMR263W, strain SAP30, hits give low values",0.953
same,normalized growth,"locus YMR307W, strain GAS1, hits give low values",0.417 (active)
same,normalized growth,"locus YNL153C, strain GIM3, hits give low values",0.965
same,normalized growth,"locus YNL298W, strain CLA4 (second series), hits give low values",0.676 (active)
same,normalized growth,"locus YNL322C, strain KRE1, hits give low values",0.97
same,normalized growth,"locus YNR030W, strain Alg12, hits give low values",0.759 (active)
same,normalized growth,"locus YOL006C, strain TOP1, hits give low values",0.522 (active)
same,normalized growth,"locus YPL055C, strain LGE1, hits give low values",0.811
same,normalized growth,"locus YPL241C, strain CIN2, hits give low values",0.742 (active)
same,normalized growth,"locus YPR135W, strain CTF4, hits give low values",0.314 (active)
Fc1ccc(N/N=C\Cc2nnnn2-c2ccccc2)c(F)c1,normalized growth,"locus YAR019C, strain CDC15, hits give low values",0.957
same,normalized growth,"locus YBL105C, strain PKC1, hits give low values",0.951
same,normalized growth,"locus YBR135W, strain CKS1, hits give low values",0.947
same,normalized growth,"locus YBR136W, strain MEC1, hits give low values",0.952
same,normalized growth,"locus YBR160W, strain CDC28, hits give low values",0.961
same,normalized growth,"locus YDL017W, strain CDC7, hits give low values",0.956
same,normalized growth,"locus YDL028C, strain MPS1, hits give low values",0.955
same,normalized growth,[1],0.967
same,normalized growth,"locus YDL108W, strain KIN28, hits give low values",0.948
same,normalized growth,"locus YDL132W, strain cdc53, hits give low values",0.952
same,normalized growth,"locus YDL214C, strain PRR2, hits give low values",0.554 (active)
same,normalized growth,"locus YDR052C, strain DBF4, hits give low values",0.946
same,normalized growth,"locus YDR054C, strain cdc34, hits give low values",0.904
same,normalized growth,"locus YDR226W, strain ADK1, hits give low values",0.95
same,normalized growth,"locus YDR477W, strain SNF1, hits give low values",0.332 (active)
same,normalized growth,"locus YER123W, strain YCK3, hits give low values",0.283 (active)
same,normalized growth,"locus YER133W, strain GLC7, hits give low values",0.592 (active)
same,normalized growth,"locus YFL009W, strain cdc4, hits give low values",0.954
same,normalized growth,"locus YFL029C, strain CAK1, hits give low values",0.955
same,normalized growth,"locus YFR003C, strain YPI1, hits give low values",0.955
same,normalized growth,"locus YFR019W, strain FAB1, hits give low values",0.414 (active)
same,normalized growth,"locus YFR028C, strain CDC14, hits give low values",0.953
same,normalized growth,"locus YGR040W, strain KSS1, hits give low values",0.478 (active)
same,normalized growth,"locus YGR052W, strain FMP48, hits give low values",0.302 (active)
same,normalized growth,"locus YGR092W, strain DBF2, hits give low values",0.122 (active)
same,normalized growth,[2],0.387 (active)
same,normalized growth,"locus YHR079C, strain IRE1, hits give low values",0.366 (active)
same,normalized growth,"locus YHR082C, strain KSP1, hits give low values",0.571 (active)
same,normalized growth,"locus YHR205W, strain SCH9, hits give low values",0.622
same,normalized growth,"locus YIL147C, strain SLN1, hits give low values",0.958
same,normalized growth,"locus YJL095W, strain BCK1, hits give low values",0.16 (active)
same,normalized growth,"locus YJL128C, strain PBS2, hits give low values",0.963
same,normalized growth,"locus YJL157C, strain FAR1, hits give low values",0.519 (active)
same,normalized growth,"locus YJR016C, strain ILV3, hits give low values",0.973
same,normalized growth,"locus YJR066W, strain TOR1 (second series), hits give low values",0.246 (active)
same,normalized growth,"locus YJR066W, strain TOR1, hits give low values",0.356 (active)
same,normalized growth,"locus YKL048C, strain ELM1, hits give low values",0.55 (active)
same,normalized growth,"locus YKL067W, strain YNK1, hits give low values",0.427 (active)
same,normalized growth,"locus YKL101W, strain HSL1, hits give low values",0.341 (active)
same,normalized growth,"locus YKL193C, strain SDS22, hits give low values",0.954
same,normalized growth,"locus YKL203C, strain TOR2, hits give low values",0.481 (active)
same,normalized growth,"locus YLR113W, strain HOG1, hits give low values",0.426 (active)
same,normalized growth,"locus YLR133W, strain CKI1, hits give low values",0.55 (active)
same,normalized growth,"locus YLR403W, strain SFP1, hits give low values",0.429 (active)
same,normalized growth,"locus YML070W, strain DAK1, hits give low values",0.249 (active)
same,normalized growth,"locus YMR001C, strain CDC5, hits give low values",0.951
same,normalized growth,"locus YMR205C, strain PFK2 (second series), hits give low values",0.646 (active)
same,normalized growth,"locus YMR277W, strain FCP1, hits give low values",0.952
same,normalized growth,"locus YNL006W, strain LST8, hits give low values",0.962
same,normalized growth,"locus YNL020C, strain ARK1, hits give low values",0.536 (active)
same,normalized growth,"locus YNL161W, strain CBK1, hits give low values",0.954
same,normalized growth,"locus YNL183C, strain NPR1, hits give low values",0.358 (active)
same,normalized growth,"locus YNL207W, strain RIO2, hits give low values",0.952
same,normalized growth,"locus YNL222W, strain SSU72, hits give low values",0.954
same,normalized growth,"locus YNL307C, strain MCK1 (second series), hits give low values",0.189 (active)
same,normalized growth,"locus YOL078W, strain AVO1, hits give low values",0.947
same,normalized growth,"locus YOL136C, strain PFK27, hits give low values",0.385 (active)
same,normalized growth,"locus YOR061W, strain CKA2, hits give low values",0.222 (active)
same,normalized growth,"locus YOR119C, strain RIO1, hits give low values",0.408 (active)
same,normalized growth,"locus YOR231W, strain MKK1, hits give low values",0.328 (active)
same,normalized growth,"locus YOR329C, strain SCD5, hits give low values",0.964
same,normalized growth,"locus YPL031C, strain PHO85, hits give low values",0.315 (active)
same,normalized growth,"locus YPL153C, strain RAD53, hits give low values",0.359 (active)
same,normalized growth,"locus YPL204W, strain HRR25, hits give low values",0.406 (active)
same,normalized growth,"locus YPL209C, strain IPL1, hits give low values",0.958
same,normalized growth,"locus YPL256C, strain CLN2, hits give low values",0.537 (active)
same,normalized growth,"locus YPR025C, strain CCL1, hits give low values",0.956
same,normalized growth,"locus YPR106W, strain ISR1, hits give low values",0.976
same,normalized growth,"locus YPR111W, strain DBF20, hits give low values",0.97
same,normalized growth,"strain NNK1, hits give low values",0.971
same,normalized growth,"strain TSCII, hits give low values",0.945
